Dicer inh: inhibitors of Dicer pre-microRNA processing, primary screen, biochemical, cat-ELCCA, chemiluminescence; 47,000 compounds, 6% hits; cat-ELCCA pre-miR-21 Dicer processing; active compounds read high; Endoribonuclease Dicer (Homo sapiens), Q9UPY3; z-score at 25 µM; in the data active = z-score above about 3, passing the limit was not always enough;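 also: plate controls were vehicle for no effect and no enzyme for full effect; higher signal means more uncleaved substrate so more Dicer inhibition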
Starred values were filed as active, the others as inactive. Only a selection was taken, and hits are over-represented in it overall.

SMILES	Dicer inh
CCCC(=O)N(c1ccc2oc(=O)sc2c1)S(=O)(=O)c1ccc(OC)cc1	-2.1
COc1ccc(C2C(C(=O)OCC3CCCO3)=C(C)NC3=C2C(=O)CC(C)(C)C3)cc1O (centres undefined)	-0.23
CSC(=NC#N)S/C=C/C(=O)c1cccc(Br)c1	-2.2
O=C(OCc1ccccc1)C1=NNC2C(=O)N(c3ccc(Br)cc3)C(=O)C12 (centres undefined)	3.5*
CSc1sc(C(=O)Nc2cccc(C(F)(F)F)c2)cc1C#N	0.02
O=C1ON=C(c2ccccc2)C1C=C1CCCC1 (centres undefined)	4.2*
CC(C)=NNC(=S)Nc1ccc(Cl)cc1	6*
Cc1ccc(CNc2ncc(-c3ccc(C)cc3)n2C)cc1	1.8
COC(=O)c1[nH]c2ccc([N+](=O)[O-])cc2c1-c1ccccc1	0.35
CCCCC1(CO)C(=O)N(c2ccccc2)N(c2ccccc2)C1=O	6.1*
CCCCCOC(=O)C1=C(C)NC2=C(C(=O)CCC2)C1c1coc2ccccc2c1=O (centres undefined)	1.6
O=C(Nc1ccc(Oc2ncnc3cc(Cl)ccc23)nc1)c1ccccc1	93
COC(=O)COc1ccc2c(=O)c(Oc3cc(C)cc(C)c3)c(C(F)(F)F)oc2c1	-0.48
N/C(=N\OC(=O)c1csnc1-c1c(Cl)cccc1Cl)c1c(Cl)cccc1Cl	0.8
O=S(=O)(c1c(Cl)cc(C(F)(F)F)cc1Cl)N1CCOCC1	-1.9
Cc1cc(OCc2nnc(-c3ccc4ccccc4c3)o2)c2nncn2n1	-1.2
COc1cc(C2NC(=O)c3c(sc4c3CCCC4)N2)cc(OC)c1OC (centres undefined)	-0.42
Cc1cc(C)n2c(SCC(C)C)nnc2n1	-0.03
CC(C)n1c(SCC(=O)Nc2cc(Cl)cc(Cl)c2)nc2cc(C(F)(F)F)ccc21	-0.56
CCN(CC)CCCNC(=O)Cn1cnc2c1c(=O)n(C)c(=O)n2C	2.1
CCc1cccc(CC)c1NC(=O)C(Cl)Cl	-0.22
CCOC(=O)NNC(=S)Nc1ccccc1C(F)(F)F	-0.23
CCOC(=O)C(NCCc1ccccc1)(NC(C)=O)C(F)(F)F (centres undefined)	0.6
CN(C)c1ccc(/C=C/c2nc3ccccc3c(=O)[nH]2)cc1	5.5*
CC1CC(=O)C2=C(C1)Nc1ncnn1C2c1ccccc1 (centres undefined)	4.6*
SMILES	Dicer inh
Cn1c(-c2ccccc2)cnc1NCc1cccc(Br)c1	4.4*
O=C(CSc1nc2c(c(C(F)(F)F)n1)CCc1ccccc1-2)N1CCCC1	1.3
O=C(O)CSCC(=O)Nc1ccc(C(F)(F)F)cn1	-1.2
O=C(NCc1cccs1)c1cc2nc(-c3cccs3)cc(C(F)(F)F)n2n1	-0.4
CCC(C)C(=O)Nc1ncc2c(n1)CC(c1ccc(C(C)C)cc1)CC2=O (centres undefined)	0.71
O=C(Nc1ccc(-c2nc3c(ccc4ccccc43)o2)cc1)c1ccc([N+](=O)[O-])o1	2.3
Cc1cc(Oc2ccc(C(F)(F)F)cc2[N+](=O)[O-])n(-c2ccccc2)n1	0.88
COc1ccc(/C(O)=C2\C(=O)C(=O)N(CCCn3ccnc3)C2c2ccc(Cl)cc2)cc1 (centres undefined)	0.06
CCSc1sc(C#N)c2c1C(=O)CC(C)(C)C2	3.6*
CCC/C(O)=C(/C=Nc1ccccc1C(=O)OC)C(=O)OCC	3.2*
COc1cc2c(cc1OC)C1N(CC2)C(c2ccccc2)=NN1c1ccccc1 (centres undefined)	1.4
c1cnc(Nc2nc(-c3cccnc3)cs2)nc1	-0.16
Cn1ccnc1SCC(=O)Nc1ccccc1	0.15
COC(=O)CCSc1nc2c(c(=O)[nH]1)C(C)(C1CCCCC1)Cc1ccccc1-2 (centres undefined)	3.7*
COc1ccc(-c2nc(-c3cccnc3)no2)cc1	1.8
CN(C)Cc1c(O)ccc2ccccc12	5.3*
Cc1ccc(C)n1-c1ccc(-c2n[nH]c(=S)n2-c2ccccc2)cc1	1.3
Cc1ccc(NC2=NC(c3ccc(Cl)cc3)n3c(nc(C)cc3=O)N2)cc1 (centres undefined)	0.15
Cc1ccc(C(=O)n2nc(C)c(Sc3ncccn3)c2C)cc1	-0.27
CCN1CCN(Cc2ccc3cccnc3c2O)CC1	-1.2
CCOC(=O)c1cnc(SCc2c(C)cc(C)cc2C)nc1C(F)(F)F	0.24
Cc1ccc(C2c3c(oc4ccccc4c3=O)C(=O)N2c2ccc(C)cn2)cc1 (centres undefined)	4.2*
O=C1N=C(c2ccccc2)C(c2ccccc2)N1 (centres undefined)	2.9
Oc1ccc2ncccc2c1C(Nc1ccccn1)c1ccc(Cl)cc1 (centres undefined)	1.5
Cc1c(C)c(C)c(S(=O)(=O)N2CC(C)CC(C)C2)c(C)c1C (centres undefined)	2.3
SMILES	Dicer inh
FC(F)(F)c1ccc(-c2nnc(-c3ccc4nccnc4c3)o2)cc1	-0.74
COc1ccc(/C(O)=C2\C(=O)C(=O)N(CCCn3ccnc3)C2c2ccc(N(C)C)cc2)cc1 (centres undefined)	-0.28
NC(=O)C1CCN(C(=O)CN2C(=O)c3cccc4cccc2c34)CC1	-1
Oc1ccc2ncccc2c1C(Nc1ccccn1)c1ccco1 (centres undefined)	-1
CCN(/C=C/c1nnnn1-c1ccc(Br)cc1)CC	-0.37
Cc1ccc(N2C(=O)c3oc4ccccc4c(=O)c3C2c2cccc(Br)c2)nc1 (centres undefined)	2.9
CCOC(=O)c1c[nH]c2ccc(Cl)cc2c1=O	0.32
CCOC(=O)c1ccc2nc(C(F)(F)F)nc(N3CC(C)OC(C)C3)c2c1 (centres undefined)	-1.6
O=C(O)c1cc2ccccc2c(-c2c(O)c(C(=O)O)cc3ccccc23)c1O	4.1*
COc1ccccc1N1CCN(C(=O)C(C)Oc2ccnc3c(C)ccc(C)c23)CC1 (centres undefined)	3.6*
CCS(=O)(=O)c1nc2ccccc2n1Cc1ccc(C(C)(C)C)cc1	0.58
CC(=O)Nc1cccc(OCCCNS(=O)(=O)c2ccc(N(C)C(=O)c3ccc(Cl)cc3)s2)c1	-1
Cc1oc2cc(Br)c(OC(=O)C(C)C)cc2c1C(=O)OC(C)C	-1.9
CC(=O)Nc1ccc(S(=O)(=O)Oc2ccccc2N2CCCCC2)cc1	-0.23
COc1oc(-c2ccc(F)cc2)nc1C(F)(F)F	4.7*
COc1ccc(/C(C)=N/OC(=O)c2cc(OC)c(OC)c(OC)c2)cc1CSc1ccccn1	-0.4
Brc1ccc(-n2nnnc2/C=C/N2CCCCCC2)cc1	1.1
CC(C(=O)Nc1c(F)cccc1F)N1CCN(c2nccc(C(F)(F)F)n2)CC1 (centres undefined)	-1.1
COc1ccc(-c2[nH]c(SCc3ccccc3)nc(=S)c2C#N)cc1	0.83
Cc1cc(NC(=O)CCC(=O)O)no1	0.21
CCn1c(C(O)c2ccc(N(C)C)cc2)nc2ccccc21 (centres undefined)	2.5
O=C(CO/N=C/c1c(Cl)cccc1Cl)NNC(=O)c1cccc(Cl)c1	2.4
N#Cc1c(C(F)(F)F)cc(-c2cccs2)nc1OCC(=O)c1ccc(Cl)cc1	-0.36
COc1ccc(NC(=S)N(CCC#N)C2CCCCC2)cc1	1.6
O=C1C(Oc2ccccc2)C(c2ccc3c(c2)OCO3)N1Cc1ccc2c(c1)OCO2 (centres undefined)	0.72
SMILES	Dicer inh
CC1=C(C(=O)OC(C)C)C(c2ccccc2F)C2=C(CC(c3cccs3)CC2=O)N1 (centres undefined)	0.56
Cc1cccc(C)c1NC(=O)N(Cc1ccccc1)C(=O)CC#N	0.25
COc1ccc(OC)c(C2C(C#N)=C(C)NC3=C2C(=O)CC(C)(C)C3)c1 (centres undefined)	-0.2
CCCCSC1=C(C#N)C(=O)NC(CC(C)C)S1 (centres undefined)	2.9
C/C(=N\OS(C)(=O)=O)c1cc2cc([N+](=O)[O-])ccc2o1	-0.71
Cc1nn2c(C(F)(F)F)cc(-c3ccc(Cl)cc3)nc2c1Cl	-1.3
COc1ccc(NC(=O)CCC(=O)O)cc1OC	3.7*
O=C(O)c1ccc(Nc2ccnc3cc(Cl)ccc23)cc1	1.6
Cc1[nH]c2ccccc2c1C1(O)C(=O)N(Cc2cccs2)c2ccc(Cl)cc21 (centres undefined)	-1.2
CCOC(=O)c1nnn(-c2nonc2N)c1CN(CC)c1ccccc1	5.1*

Screening data: PubChem, Center for Chemical Genomics, University of Michigan
